Bioassay records (PubChem)
Rce1 inh: inhibitors of yeast Ras-converting enzyme | yeast membranes, quenched prenylated peptide cleavage fluorescence | calls only | 0.27% of 290,000 active | AID 2563;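 active = fall in fluorescence gain of 50% or more versus controls, with final raw signal at or below 3038400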;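 note: plate controls were neutral control wells for no effect and wells lacking membranes for full effect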
Target sequence (Q03530 whole entry, looked up): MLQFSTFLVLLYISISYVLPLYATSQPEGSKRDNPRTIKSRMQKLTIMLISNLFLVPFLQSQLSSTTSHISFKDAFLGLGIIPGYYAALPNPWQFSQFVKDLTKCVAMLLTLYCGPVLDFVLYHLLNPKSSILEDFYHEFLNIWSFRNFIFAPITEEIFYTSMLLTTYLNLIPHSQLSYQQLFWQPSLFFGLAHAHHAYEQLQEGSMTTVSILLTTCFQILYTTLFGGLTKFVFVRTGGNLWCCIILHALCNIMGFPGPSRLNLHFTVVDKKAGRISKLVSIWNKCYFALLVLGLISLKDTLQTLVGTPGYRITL
TIM10 inh: TIM10 yeast growth inhibition; S. cerevisiae TIM10 strain growth, BacTiter-Glo luminescence, 24 h; 1.4% of 330,000 active; inhibition, % at 10 µM;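 active = inhibition of 40% or more at the single tested concentration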;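 note: wild-type TIM10 isogenic control strain grown at permissive 25 °C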
PfHsp90 yeast 2: growth inhibition of yeast expressing Plasmodium Hsp90. S. cerevisiae expressing PfHsp90, BacTiter-Glo ATP, 48 h; yeast lacking PDR1 and PDR3 efflux regulators. inhibition, % at 9.4 µM. 0.32% of 310,000 active;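 active = every replicate shows inhibition above about 80%, whatever the replicate mean, limit read from the data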;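 note: 0% = DMSO neutral controls and 100% = 20 µM radicicol positive controls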
tim23-1 inh: growth inhibitors of tim23-1 mutant yeast. S. cerevisiae tim23-1 growth, BacTiter-Glo luminescence, 24 h. inhibition, % at 20 µM. 1.3% of 330,000 active. AID 463212;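 active = growth inhibition of the mutant yeast at or above 50%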;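 note: temperature-sensitive mutant grown at 25 °C; plate controls were DMSO-treated mutant yeast for no effect and medium wells lacking yeast for full effect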
tim10-1 inh: tim10-1 yeast growth inhibition. S. cerevisiae tim10-1 ts strain growth, BacTiter-Glo, 24 h. inhibition, % at 20 µM. 2.2% of 330,000 active. AID 463190;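 active = inhibition of at least 40%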;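 note: mutant grown at 25 °C; 0% = DMSO wells with yeast and 100% = wells holding no yeast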
tim23-1 confirm: confirmation of tim23-1 mutant yeast growth inhibitors; shares compounds with tim23-1 inh; S. cerevisiae tim23-1 growth, BacTiter-Glo luminescence, 24 h; inhibition, % at 20 µM; 83% of 4,400 active; AID 463218;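 active = inhibition above about 39% in either of two replicate wells at 20 µM, limit read from the data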;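 note: temperature-sensitive tim23-1 mutant grown at 25 °C; 0% = DMSO wells with yeast and 100% = medium wells without yeast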
Active calls of the source: *; i = inactive; / = no result shown. Shown are actives, neighbours in structure and some others; about 3.7% of the full set was active somewhere.

SMILES | Rce1 inh | TIM10 inh | PfHsp90 yeast 2 | tim23-1 inh | tim10-1 inh | tim23-1 confirm
Cc1nc2ccccc2c(=O)n1NC(=O)COc1ccccc1 | i | -6.7 | 1.4 | -6.5 | -2.2 | /
Cc1cccc(Oc2sc(C(=O)c3ccccc3)c(N)c2C#N)c1 | i | 31.5 | -18.6 | 55.3* | 32.9 | 41.6*
CCOC(=O)c1ccc(NC(=O)CSc2nc(=O)n3cccc(C)c3n2)cc1 | i | -5.5 | / | 52.1* | 21.9 | 49.8*
Cc1ccc(Sc2ccc(N)cc2C#N)cc1 | / | 10.8 | / | 58.1* | 34.9 | 37.1
CC(=O)Oc1ccc(N2C(=O)c3cccc4c([N+](=O)[O-])ccc(c34)C2=O)cc1 | i | 39.2 | -7.8 | 67.3* | 28.7 | 56.7*
CCN(C(=O)c1cnc(NC(C)C)cc1C(F)(F)F)c1ccc(Cl)cc1Cl | i | -7.7 | 4.5 | 33.9 | 15.8 | /
COc1ccc(C(=O)N/N=C/c2ccc3cccc(O)c3n2)cc1 | i | 10.9 | 14.1 | 53.4* | -23.3 | 54.0*
C(=C\c1ccccc1)/C=N/Nc1nc2ccccc2[nH]1 | i | 19.0 | 5.3 | 50.5* | 14.9 | 48.0*
Cc1cc2c(cc1C)CSC(c1ccc3ccccc3c1O)SC2 | i | -6.4 | / | 25.9 | 13.2 | /
O=S(=O)(NC(CO)Cc1ccccc1)c1cc(Cl)ccc1F (stereo not given) | / | / | -13.5 | / | / | /
O=C(CCc1ccccc1)NC(=S)Nc1ccccc1Br | i | 29.3 | -30.5 | 50.0* | -9.1 | 32.3
COc1ccc(C(=O)N/N=C\c2coc3ccccc3c2=O)cc1 | i | 14.3 | 17.3 | 50.6* | 12.9 | 43.2*
COc1cc(C(=O)N/N=C/c2coc3ccccc3c2=O)cc(OC)c1OC | i | 9.4 | 31.5 | 33.0 | 20.1 | /
CC#C[C@]1(O)CC[C@H]2[C@@H]3CCC4=CC(=O)CCC4=C3[C@@H](c3ccc(N(C)C)cc3)C[C@@]21C | i | 6.8 | 4.8 | 11.0 | 7.0 | /
Cn1nc(CSc2ccccc2)c(C=O)c1Cl | i | 10.9 | 16.5 | 13.2 | 14.5 | /
CC(C)(C)c1ccc(-c2nc(C#N)c(N3CCC(C(N)=O)CC3)o2)cc1 | i | 6.3 | -2.9 | 40.5 | 23.5 | /
Cc1noc(/C=C/N(C)C)c1S(=O)(=O)N1CCCC(C(=O)Nc2ccccc2F)C1 (stereo not given) | i | 16.3 | 1.1 | 11.6 | -6.3 | /
Cc1ccc2cc(C=O)c(Cl)nc2c1 | i | 30.9 | -24.5 | 50.1* | 13.0 | 48.1*
CC(=O)c1cccc(NC(=O)N2CCCC(C(=O)c3cc(F)ccc3F)C2)c1 (stereo not given) | i | 6.9 | -10.9 | 11.2 | 8.3 | /
COc1cc2c(cc1OC)C(c1ccc(Cl)cc1)=NCC2 | i | 8.3 | 9.3 | -4.1 | -2.3 | /
CCC1CN(S(=O)(=O)c2ccc3c(c2)NC(=O)CC(=O)N3)c2cc(Cl)ccc2O1 (stereo not given) | i | 10.8 | 18.1 | 7.4 | 12.9 | /
CCC(=O)CN(Cc1cc(OC)ccc1OC)S(=O)(=O)c1ccccc1Br | / | 2.4 | -34.3 | 57.7* | 27.7 | 26.1
Brc1ccccc1/C=N/Nc1ccc2ccccc2n1 | i | 29.2 | 5.9 | 26.2 | 32.6 | /
COC(=O)CCN(Cc1cc(OC)ccc1OC)S(=O)(=O)c1ccccc1Br | / | 13.4 | 11.4 | 54.3* | 28.1 | 36.2
O=C(COC(=O)c1ccc(F)cc1Cl)NC1CCCCCCC1 | / | 22.9 | -42.9 | 50.8* | 18.5 | 41.7*
SMILES | Rce1 inh | TIM10 inh | PfHsp90 yeast 2 | tim23-1 inh | tim10-1 inh | tim23-1 confirm
COc1ccccc1NC(=O)c1ccc(NC(=O)C2CC2C)cc1 (stereo not given) | / | 33.8 | -8.8 | 52.2* | 31.3 | 48.3*
CN(C)c1ccc(/C=N/n2c(C3CCCCC3)n[nH]c2=S)cc1 | i | 8.6 | -4.8 | 50.3* | 14.4 | 33.1
CCCCC1NC(=S)N(C2CCCCC2)C1=O (stereo not given) | i | 33.3 | -18.1 | 58.1* | 7.5 | 21.7
CC(NC(=O)c1ccco1)C(=O)N1CC=C(c2ccccc2)CC1 (stereo not given) | / | -12.0 | 8.2 | 8.4 | -36.3 | /
CC(=O)c1ccc(NC(=S)NC(=O)Cc2ccc(Cl)cc2)cc1 | i | -8.2 | -3.9 | -22.3 | -27.6 | /
CCCCC(Sc1nc(N)c(NC(=O)c2ccc(OC)cc2)c(=O)[nH]1)C(=O)O (stereo not given) | i | 9.4 | / | 13.5 | 1.6 | /
COC(=O)N/N=C/c1c(C)cc(C)cc1C | i | -6.5 | -16.2 | 8.6 | -9.8 | /
COc1ccc(CC(=O)NNc2ncnc3c2cnn3C)cc1 | i | 5.3 | 8.4 | 3.2 | -5.7 | /
CCOC(=O)c1c(C)oc2c1c(C(c1cccnc1)N1CCCCC1)c(O)c1ccccc12 (stereo not given) | i | 18.4 | / | 50.1* | 25.8 | 44.7*
Oc1c(Br)cc(Br)cc1CNc1cccc2cccnc12 | i | 25.7 | 27.0 | 57.0* | 27.0 | 62.2*
Nn1cnnc1N/N=C/c1cc(Br)cc(Br)c1O | i | 39.1 | -50.4 | 56.8* | 4.4 | 60.1*
COc1ccc(C)cc1NC(=O)c1nn(-c2ccccc2)cc1OC | i | -6.5 | -22.5 | 54.5* | 0.3 | 67.8*
CNC(=S)N/N=C/c1ccc(-c2ccc(C(=O)O)cc2)o1 | i | 27.6 | 58.8 | 50.2* | 30.7 | 43.6*
Nc1n[nH]c(C2CC2)c1N=Nc1ccc(Cl)c(Cl)c1 | i | 39.4 | / | 68.7* | 35.2 | 9.4
CC(=O)Oc1ccc2c(=O)oc(-c3ccccc3)nc2c1 | i | 16.7 | -23.4 | 30.2 | 34.7 | /
CCC(C)Sc1ccc(-c2nc3cc(C)ccn3c2NC2CCCCC2)cc1 (stereo not given) | / | 32.1 | 26.2 | 56.2* | 23.8 | 47.2*
Clc1ccc2oc(-c3ccccc3)nc2c1 | i | 7.1 | 0.6 | 13.8 | 0.8 | /
O=C(Nc1oc2ccc(Cl)cc2c(=O)c1-c1ccc(F)cc1)c1ccco1 | i | 18.3 | 10.9 | 52.7* | 28.7 | 45.5*
O=C(CCCc1nc2ccccc2s1)Nc1ccc(N2CCOCC2)cc1 | i | 19.0 | 3.9 | 24.9 | 17.4 | /
COc1ccc(OC)c(NC(=O)Nc2ccc(Cl)cc2)c1 | i | 27.7 | 23.6 | 69.5* | 33.6 | 66.7*
COc1ccc(NC(=O)COC(=O)C2CCN(S(=O)(=O)c3cccs3)CC2)cc1OC | / | -5.9 | 7.4 | 4.1 | -0.6 | /
Cc1ccc(Sc2nnc(-c3ccccc3)cc2C#N)cc1 | i | 11.4 | -2.1 | 8.8 | 7.1 | /
Cc1ccccc1C(=O)NNC(=S)Nc1cccc(C(F)(F)F)c1 | i | 7.2 | -40.4 | 5.5 | 25.6 | /
N#C/C(C(=O)N1CCOCC1)=C1/SC(Cc2ccccc2Cl)C(=O)N1c1ccccc1 (stereo not given) | i | 3.5 | 1.0 | 27.2 | 29.6 | /
CC(=O)c1cc(NC(=O)c2cccc(C(F)(F)F)c2)c(=O)oc1/C=C/N(C)C | i | 17.4 | 2.9 | 1.0 | 21.0 | /
COc1ccc(N=N/C(=C\O)C(=O)c2ccco2)cc1 | i | 38.9 | 5.4 | 50.0* | 34.6 | 58.2*
Nc1nc(-c2cc(Cl)cc(Cl)c2OC(F)F)cs1 | i | 26.0 | 3.1 | 61.1* | 13.8 | 52.5*
